Screening data as filed in PubChem BioAssay.
Rab9 promoter act – qHTS Assay for Rab9 Promoter Activators | AID 485297, 2010 | actives 2.8% (n = 320,000) | Potency, µM (titrated, usually from 9.22 µM), usual class: activators | Huh7 Rab9 promoter-luciferase reporter, luminescence, 24 h; note: nearly all actives have a fitted effect of over 60% in size
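Quantitative HTS format; Huh7 Rab9-luciferase reporter cells (1500/well) receive compound 2 h post-plating, incubate 24 h at 37 °C, then get luciferase reagent for 10 min before luminescence reading.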
FLuc counter – qHTS profiling assay for firefly luciferase inhibitor/activator using purifed enzyme and Km concentrations of substrates (counterscreen for miR-21 project); purified FLuc, Km substrates, luminescence inhibition; Potency, µM (highest dose often 57.5 µM), most hits filed as inhibitors; actives 6.9% (n = 360,000); AID 588342, 2011; note: nearly all actives have a fitted effect of over 55% in size
Target sequence (P08659 whole entry, looked up): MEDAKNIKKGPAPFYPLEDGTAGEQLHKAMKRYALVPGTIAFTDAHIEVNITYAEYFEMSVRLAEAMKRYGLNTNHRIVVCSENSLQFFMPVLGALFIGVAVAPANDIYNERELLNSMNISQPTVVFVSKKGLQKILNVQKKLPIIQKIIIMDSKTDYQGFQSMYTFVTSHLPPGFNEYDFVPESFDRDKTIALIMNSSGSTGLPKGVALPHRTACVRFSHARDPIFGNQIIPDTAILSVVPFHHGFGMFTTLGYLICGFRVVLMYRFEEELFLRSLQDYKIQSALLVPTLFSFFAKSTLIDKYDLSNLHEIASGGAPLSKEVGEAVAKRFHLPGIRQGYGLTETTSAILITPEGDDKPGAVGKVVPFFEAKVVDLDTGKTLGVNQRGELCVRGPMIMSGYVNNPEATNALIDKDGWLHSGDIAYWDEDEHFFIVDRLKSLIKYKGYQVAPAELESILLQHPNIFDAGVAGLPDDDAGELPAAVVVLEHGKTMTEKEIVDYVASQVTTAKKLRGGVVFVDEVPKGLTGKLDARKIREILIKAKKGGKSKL
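Biochemical qHTS of compounds, final roughly 60 µM downward over six points, against 10 nM purified firefly luciferase using Km concentrations of substrates (10 uM D-luciferin, 10 uM ATP) in Tris acetate pH 7.5 buffer; luminescence output.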
uPA generation – qHTS for Inhibitors of Cell Surface uPA Generation; Potency, µM (highest dose often 38.3 µM), actives largely listed as inhibitors; cell surface uPA generation assay, qHTS; actives 0.31% (n = 330,000); active = well fitted inhibition curve with a large enough effect; inconclusive = small, poorly fitted or top-dose-only effect; inactive = no such curve, though single readings can be large or run the other way; tested in mouse RAW 264.7 cells; note: nearly all actives have a fitted effect of over 55% in size
NPC1 prom act – qHTS Assay for NPC1 Promoter Activators; Huh7 NPC1 promoter luciferase reporter, 24 h; Potency, µM (top dose mostly 9.22 µM), most hits filed as activators; actives 2.4% (n = 320,000); AID 485313, 2010; note: nearly all actives have a fitted effect of over 60% in size
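NPC1 promoter–luciferase Huh7 cells; 24 h compound; luminescence.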
SMN2 splice up – qHTS Assay for Enhancers of SMN2 Splice Variant Expression | HEK293 SMN2-luciferase splicing reporter, luminescence, 30-36 h | AID 1458, 2008 | Potency, µM (highest dose often 46.1 µM), most hits filed as activators | actives 2.8% (n = 210,000); note: nearly all actives have a fitted effect of over 55% in size
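HEK293 cells carry an SMN2 minigene-luciferase reporter in which exon 7 inclusion puts luciferase in frame. Cells were seeded at 2000 cells/well, attached for 10-12 hours, then exposed to compounds for 30-36 hours at 37C before ONE-Glo luminescence.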
ELG1 genotoxic – qHTS screen for small molecules that induce genotoxicity in human embryonic kidney (HEK293T) cells expressing luciferase-tagged ELG1; AID 504466, 2011; Potency, µM (doses to about 46 µM), most hits filed as activators; HEK293T ELG1-luciferase reporter, luminescence, 16 h; actives 1.3% (n = 330,000); note: nearly all actives have a fitted effect of over 60% in size
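After overnight (16 hr) compound treatment at 37 °C, ELG1-luciferase HEK293T cells were lysed with ONE-Glo; luminescence quantified 30 min later at room temperature.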
Numbers stand for hits; i = inactive; ? = inconclusive; nt = no result shown; [ ] = dose if it differs, or a comment. The list is not random: actives were taken first. Their share in the collection is about 7.3%. Unless noted, calls come from the whole dose curve; as a rule, active = well fitted curve in the direction sought with a large enough effect; inconclusive = small, poorly fitted or top-dose-only effect, or another doubt; inactive = no such curve, though single readings can be large; an effect the other way counts as inactive or inconclusive.

SMILES	Rab9 promoter act	FLuc counter	uPA generation	NPC1 prom act	SMN2 splice up	ELG1 genotoxic
Cc1cc(N2CCOCC2)n2ncc(-c3ccccc3)c2n1	0.71µM	0.34µM	nt	0.56µM	2.2µM	0.18µM
COc1ccc(C(=O)N2c3nc(-c4ccco4)nn3C3(CCCCC3)[C@@H]3CCCC[C@@H]32)cc1OC	nt	i	nt	nt	nt	nt
O=C(CSCc1cnn(-c2ccccc2)c1-n1cccc1)NCc1cccc(Cl)c1	nt	i	nt	nt	nt	nt
CCn1nnc2cc(C(=O)Nc3ccc(Cl)cc3C)ccc21	nt	i	nt	nt	nt	nt
O=C1NC(=O)C(=Cc2ccco2)S1	nt	nt	i	nt	nt	nt
CCCCCCCCCCCCC/C=C/[C@@H](O)[C@H](CO)NC(=O)CCCCCCCCCCCCCCC	nt	nt	nt	nt	i	nt
COc1cc(C2NC(=O)NC(C)=C2C(=O)Nc2cc(C)cc(C)c2)ccc1O (centres undefined)	nt	i	nt	nt	i	nt
CN(C)/C=C1/N=C(c2ccccc2)OC1=O	i	i	i	i	i	i
CC1CCN(c2nc(-c3ccc(C(C)(C)C)cc3)nc3ccccc23)CC1	nt	5.36µM	nt	nt	i	nt
O=C(COC(=O)C(Cc1c[nH]c2ccccc12)NC(=O)c1ccc(Br)cc1)c1ccc(Cl)cc1 (centres undefined)	nt	i	nt	nt	nt	nt
CC(C)NC(=O)c1ccc(-c2ccccc2C(F)(F)F)o1	i	?	i	i	?	i
N=c1oc2c3c4c(cc2cc1C(=O)Nc1ccccc1)CCCN4CCC3	?	1.9µM	i	?	10µM	?
COc1ccc(NC(=O)c2cccc(NC(=O)c3ccccc3)c2)c(OC)c1	i	19µM	i	i	nt	i
O=C(Nc1ccc(F)c(Cl)c1)c1cc(S(=O)(=O)N2CCCc3ccccc32)ccc1F	nt	12µM	nt	nt	nt	nt
Cc1c(C(=O)Nc2nc(-c3ccc(F)cc3)ns2)oc2ccc(Br)cc12	nt	i	nt	nt	i	nt
C/C=C/C=C/C(=O)Nc1nccs1	?	?	i	i	i[1.84 µM]	i
Cc1ccc(OCC(=O)Nc2sc3c(c2C(N)=O)CCCC3)c(C(C)(C)C)c1	nt	i	nt	nt	i	nt
CC1CC1C(=O)Nc1ccc(-c2ccccc2)cc1 (centres undefined)	2.51µM	9.53µM	?	3.16µM	12.6µM	?
Cn1c(Cl)nc2ccccc21	i	i	i	i	?	i
NCCNC(=O)c1c(NC(=O)c2ccccc2)sc2c1CCCC2	i	?	i	i	nt	i
Cc1c(C(=O)NCc2ccccn2)oc2ccccc12	?	?	nt	?	?	14.6µM
O=C(Oc1ccc2cc(Br)ccc2c1)c1cccnc1	i	?	i	i	i	i
COC(=O)N/N=C/c1cccc(OC(=O)c2ccc3c(c2)OCO3)c1	i	16.9µM	i	i	nt	i
C/C(=N\NC(=O)c1csc(C)c1C)c1ccc(Cl)s1	?	?	i	?	i	?
CCOc1ccc(-c2nc(-c3cccnc3)no2)cc1OCC	i	?	i	i	i	i
SMILES	Rab9 promoter act	FLuc counter	uPA generation	NPC1 prom act	SMN2 splice up	ELG1 genotoxic
Cc1ccc([N+](=O)[O-])cc1S(=O)(=O)Nc1ccc(N2CCOCC2)cc1	i	i	i	i	i	i
CCOC(=O)NC(=O)CSc1nc(C)cc(C)c1C#N	1.58µM	?	i	2.51µM	i	5.8µM
COc1ccc2oc(C(=O)NC(C)(C)C)c(C)c2c1	4µM	15µM	i	?	13µM	?
O=c1oc2ccccc2cc1-c1nc2c(s1)CCCC2	0.398µM	0.151µM	nt	?	1µM	?
Cn1cnnc1SCC(=O)c1ccc2c(c1)CCCC2	i	19µM	i	i	i	?
CC(=O)Nc1cccc(C(=O)/C=C/c2ccco2)c1	i	19µM	i	?	i	i
Cc1oc2cc3c(C(=O)N4CCCCC4)c(C)oc3cc2c1C(=O)N1CCCCC1	?	11µM	?	i	i	?
COc1ccc(/C=N/NC(=O)c2ccc3c(c2)OCO3)cc1	i	5.4µM	?	i	nt	i
O=C(Nc1ccc(Br)cc1)c1cc([N+](=O)[O-])cc([N+](=O)[O-])c1	i	i	i	i	nt	i
COc1cc(OC)c(C(=O)O/N=C(\N)c2ccc(C)cc2)cc1OC	i	?	i	i	nt	i
O=c1c2ccccc2cnn1CCOc1ccccc1	0.1µM	0.301µM	i	0.0891µM	nt	?
COc1ccc2c(c1OC)C(=O)N(c1ccc(C)cc1)C2	0.71µM	3µM	i	1.1µM	nt	18µM
C=CC(=O)Nc1cccc(N(C)c2ccnc(Nc3ccc(N4CCN(C)CC4)cc3)n2)c1	nt	nt	10µM	nt	nt	nt
O=C1/C(=C/c2ccco2)Cc2ccccc21	i	13µM	i	i	i	?
O=C(Nc1ccccc1)Nc1ncc([N+](=O)[O-])s1	?	1.51µM	i	?	3.98µM	?
O=C1NC(c2ccc(Br)cc2)Nc2sc3c(c21)CCC3 (centres undefined)	?	?	i	?	i	i
CC1(C)CC(NC(=O)COc2ccc(Cl)cc2Cl)CC(C)(C)N1	i	i	i	i	nt	i
Cc1cccc(NC(=O)c2ccc(N(Cc3ccccc3)S(C)(=O)=O)cc2)c1	nt	i	nt	nt	i	nt
c1ccc(C2=Nn3c(nnc3-c3n[nH]c4c3CCC4)SC2)cc1	i	i	i	i	?	23µM
CCOc1ccc(-c2ccc(SCC(=O)NC3CCCCC3)nn2)cc1	1.6µM	0.38µM	?	2µM	nt	?
COC(=O)CCn1nnc(-c2ccc(C(C)C)cc2)n1	i	12µM	i	i	i	i
COC(=O)c1ccc(-c2sc3nc(N4CCOCC4)c4c(c3c2N)CC(C)(C)OC4)o1	i	i	i	i	32µM	i
CC(=O)c1cccc(NC(=O)c2onc(C)c2Cl)c1	i	i	i	i	i	i
O=C(NCc1nc(-c2ccccc2)no1)c1ccc2c(c1)OCO2	i	i[2.3 µM]	i	i	i	i
Cc1ccc2sc(NC(=O)C3CC3)nc2c1C	?	17µM	i	?	nt	?
SMILES	Rab9 promoter act	FLuc counter	uPA generation	NPC1 prom act	SMN2 splice up	ELG1 genotoxic
COc1cc(/C=C/C(=O)c2ccc3c(c2)OCO3)cc(OC)c1OC	i	nt	?	i	nt	i
COC(=O)CCC(=O)c1oc2ccc(OC)cc2c1N	4.5µM	3.4µM	i	2.5µM	?	3.7µM
COc1ccc(/C=C2/N=C(SC3CCOC3=O)N(c3cccc(OC)c3)C2=O)cc1 (centres undefined)	i	i	i	i	nt	i
CN(C(=O)c1ccncc1)c1nnc(-c2ccccn2)s1	?	17µM	i	i	?	?
O=C(Nc1nc(-c2ccc(F)c(F)c2)cs1)c1ccc(OCC2CCCO2)cc1 (centres undefined)	i	i	i	i	nt	i
COc1ccc(NC(C)=O)cc1NC(C)C(=O)Nc1ccc(S(=O)(=O)N2CCCCC2)cc1 (centres undefined)	i	i	3.16µM	i	nt	i
O=C(NC1CCCC1)c1cc2ccccc2o1	?	?	i	i	nt	?
CC1CCC(NC(=O)c2cc3c(s2)CCCC3)CC1 (centres undefined)	?	12µM	i	?	nt	?
CC1CCN(Cc2nnnn2CCCC(=O)N(C)C(C)c2ccccn2)CC1 (centres undefined)	i	i	i	i	nt	i
